High-throughput results: PubChem BioAssay, National Center for Advancing Translational Sciences (NCATS)
Compounds with a hit are over-represented: about 10% of the library has one in this group of screens.
G9a inh: qHTS Assay for Inhibitors of Histone Lysine Methyltransferase G9a; G9a H3K9 monomethylation, AlphaScreen, 2 h; Histone-lysine N-methyltransferase EHMT2 (Homo sapiens), Q96KQ7; Potency, µM (top dose mostly 102 µM), actives largely listed as inhibitors; 8.8% of 350,000 active; further: nearly all actives have a fitted effect of over 75% in size
Target sequence (Q96KQ7 913-1193 limits assumed): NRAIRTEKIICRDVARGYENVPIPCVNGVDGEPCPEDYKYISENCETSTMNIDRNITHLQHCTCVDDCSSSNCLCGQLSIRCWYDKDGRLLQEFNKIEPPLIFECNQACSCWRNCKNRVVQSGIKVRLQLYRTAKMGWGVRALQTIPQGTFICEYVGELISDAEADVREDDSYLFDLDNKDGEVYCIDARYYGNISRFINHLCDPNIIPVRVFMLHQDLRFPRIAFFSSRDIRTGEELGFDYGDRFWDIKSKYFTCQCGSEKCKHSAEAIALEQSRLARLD
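Using a bead-based AlphaScreen, monomethylated H3K9 product from 2 h room-temperature reactions (G9a 20 nM, peptide 500 nM, SAM 20 uM) was detected with 0.5 ug/mL rabbit anti-H3K9me1 antibody.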
VDR inh: Inhibitors of the vitamin D receptor (VDR): qHTS; VDR-SRC2-3 peptide fluorescence polarization, 2 h; 0.93% of 400,000 active; AID 504847, 2011; Vitamin D3 receptor (Homo sapiens), P11473; Potency, µM, actives largely listed as inhibitors
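FP read-out; VDR + SRC2-3 coactivator peptide; 23 nl compound by pintool; 2 h RT incubation; reagents held at 4 deg C, protected from light.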
PLK1 PBD block: qHTS for Inhibitors of PLK1-PDB (polo-like kinase 1 - polo-box domain): Primary Screen; 2.8% of 360,000 active; Serine/threonine-protein kinase PLK1 (Homo sapiens), P53350; Plk1 PBD binding of FITC phosphopeptide, fluorescence polarization; Potency, µM, actives largely listed as inhibitors; further: series mostly up to about 57 µM; nearly all actives have a fitted effect of over 65% in size
MmCpn inh: Inhibitors of TCP-1 ring complex (TRiC) of Methanococcus maripaludis (MmCpn): qHTS | purified Mm-Cpn ATPase, ADP Transcreener TR-FRET | Potency, µM (top dose mostly 76.9 µM), actives largely listed as inhibitors | 0.031% of 330,000 active | AID 504842, 2011; further: nearly all actives have a fitted effect of over 80% in size
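ATP (10 uM final) was added to archaeal chaperonin (25 nM final) after 10 min exposure to test compound at 37°C; after 30 min further incubation, ADP was detected by competitive TR-FRET.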
Sfp inh: qHTS Assay for Inhibitors of Bacillus subtilis Sfp phosphopantetheinyl transferase (PPTase) | AID 1490, 2009 | Biochemical Sfp PPTase activity, qHTS | 4'-phosphopantetheinyl transferase ffp (Bacillus subtilis), Q9F4F7 | Potency, µM, most hits filed as inhibitors | 3.5% of 310,000 active;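 further: the enzyme is Sfp with the accession as filed and its product quenches rhodamine fluorescence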
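After 15 min at room temperature with compound, 15 nM Sfp received 5 uM rhodamine-CoA plus 12.5 uM BHQ-2-ybbR (50 mM Hepes pH 7.6, 10 mM MgCl2). Rate came from the fluorescence difference over 30 min, ex 525/em 598 nm.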
CCT chaperon mod: High-Throughput Screening for Modulators of Cytosolic Chaperonin Activity; purified chaperonin ATPase assay, HTRF ADP detection, 30 min; activity change, % (test concentration not listed), hits read low; 0.3% of 360,000 active; AID 651819, 2012; in the data active means activity change below about -30%
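Enzyme 40 or 20 nM (batch-dependent) in Tris pH 7.4/KCl/MgCl2/DTT; cpd 76 uM single point; ATP 10 uM; 30 min 37 °C; Transcreener ADP HTRF detection, 30 min RT; ratio 665/615.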
Each line names hits and unclear results; the compound was inactive in the other large screens; ! = not confirmed by another sample. Unless noted, the call rests on the fitted dose curve; in most records, active means well fitted curve in the direction sought with a large enough effect; inconclusive means small, poorly fitted or top-dose-only effect, or another doubt; inactive means no such curve, though single readings can be large; an effect the other way counts as inactive or inconclusive.

Nc1c(C(=O)Nc2cccc(Cl)c2)sc2nc3c(cc12)CN(Cc1ccccc1)CC3	G9a inh inconclusive (no result: PLK1 PBD block, MmCpn inh, Sfp inh, CCT chaperon mod)
CCOc1cc(/C=N\Nc2nc(-c3ccc(C)cc3)c(NC(C)=O)s2)ccc1O	G9a inh 32µM
CC(=O)N(CCCN1CCOCC1)Cc1ccncc1	G9a inh 50µM, PLK1 PBD block 30µM
O=C(CCSc1ccccn1)c1ccccc1	G9a inh inconclusive, VDR inh inconclusive, PLK1 PBD block inconclusive, Sfp inh 79µM
Cc1ccc(/C=N/n2c(-c3cccs3)n[nH]c2=S)cc1	G9a inh 0.447µM, PLK1 PBD block inconclusive
Cc1cccc(C(=O)Nc2nnc(S(=O)(=O)N(C)c3ccccc3C)s2)c1	G9a inh 3.16µM (no result: PLK1 PBD block, MmCpn inh, Sfp inh, CCT chaperon mod)
CCOC(=O)c1c(C)n(-c2ccccc2)c2ccc(OC(=O)c3ccccc3Cl)cc12	none (no result: PLK1 PBD block, MmCpn inh, Sfp inh, CCT chaperon mod)
CN(C)c1ccc(N=Cc2cccn2C)cc1	G9a inh 8.91µM, VDR inh inconclusive
Cc1nc2cnc(Oc3cccc(Cl)c3)nc2n(Cc2ccc(F)cc2)c1=O	VDR inh inconclusive (no result: PLK1 PBD block, MmCpn inh, CCT chaperon mod)
O=[N+]([O-])c1ccc(/C=N/NC(=S)Nc2ccc(Cl)cc2Cl)s1	G9a inh inconclusive, Sfp inh 56µM
C=CCn1c2ccccc2c2n[nH]c(=S)nc21	G9a inh 10µM, VDR inh inconclusive, Sfp inh 39.8µM
NC(=S)N/N=C/c1coc2ccc(O)cc2c1=O	G9a inh inconclusive, Sfp inh 1.6µM
COc1cccc(C(=O)N2CCN(C(=O)c3cccs3)CC2)c1OC	none
Cc1ccccc1-c1cc(N(C)Cc2ccco2)ncn1	VDR inh 45µM (no result: PLK1 PBD block, MmCpn inh, CCT chaperon mod)
COc1ccc(C2(CNC(=O)c3ccccc3[N+](=O)[O-])CCOCC2)cc1	G9a inh 40µM
c1coc(C2=Nc3cccc4cccc(c34)N2)c1	G9a inh 39.8µM, PLK1 PBD block inconclusive
CC(C)NC(=O)Nc1ccc2c(c1)C(=O)N([C@H](C)CO)C[C@H](C)[C@@H](CN(C)C(=O)Nc1ccccc1)O2	none (no result: G9a inh, Sfp inh)
CC(=O)Nc1ccc(C(=O)Nc2cccc(S(=O)(=O)N(C)c3ccccc3)c2)cc1	none (no result: Sfp inh)
Cc1ccccc1Nc1n[nH]c(=S)s1	PLK1 PBD block inconclusive (no result: G9a inh, VDR inh, MmCpn inh, Sfp inh)
Cc1ccc(S(=O)(=O)NN=C2C3CC4CC(C3)CC2C4)cc1[N+](=O)[O-]	G9a inh 22µM, PLK1 PBD block inconclusive
CCCN(CCC)CCCNC(=O)C1CCN(c2nc3ccc(CC)cc3s2)CC1	none (no result: PLK1 PBD block, MmCpn inh, Sfp inh, CCT chaperon mod)
COc1cc(OC)c(NC(=O)c2nn(-c3ccc(C)cc3)c(=O)c3c2c2ccccc2n3C)cc1Cl	none (no result: PLK1 PBD block, MmCpn inh, Sfp inh, CCT chaperon mod)
CCOc1cccc(-c2nnc3sc(-c4ccco4)nn23)c1	G9a inh 7.9µM
CCN(C(=O)c1oc2ccc(S(=O)(=O)N3CCCCCC3)cc2c1C)c1ccccc1	none (no result: PLK1 PBD block, MmCpn inh, Sfp inh, CCT chaperon mod)
CC1(C)O[C@H]2OC([C@H](O)CON3C(=O)c4ccccc4C3=O)[C@H](O)[C@H]2O1 (some centres not stated)	G9a inh 45µM
Cc1cc(=O)c2c(C)ccc(C)c2[nH]1	none
Cc1ccc(/C=C(\CCC(=O)O)c2nc3ccccc3s2)cc1[N+](=O)[O-]	PLK1 PBD block inconclusive
CCSC1=C(C#N)C(c2ccccc2C)CC(=O)N1 (configuration not stated)	G9a inh inconclusive
O=C(CN1CCc2ccccc21)NCc1ccccc1Cl	G9a inh 70.8µM
CCc1ccc(-c2cc(C)no2)cc1S(=O)(=O)NCc1ccco1	G9a inh 71µM!
O=C(Nc1ccccc1C(=O)N1CCCCCC1)c1ccc(Cl)cc1	none
